Screening data: PubChem, National Center for Advancing Translational Sciences (NCATS)
Sampled rows, rich in hits. Any-hit rate of the full collection: about 9.3%.
ELG1 genotoxic – genotoxicity induction in ELG1-luciferase HEK293T cells; HEK293T ELG1-luciferase reporter, luminescence, 16 h; Potency, µM (titrated, usually from 46 µM), without a hit: at the top dose activity change, positive = activation, usual class: activators; 1.3% of 330,000 active; AID 504466; also: % of control where 0% means no effect; nearly all actives have a fitted effect of over 60% in size
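ELG1-luciferase HEK293T cells, 2,000/well; compound pinned in; 16 hr, 37 °C, 5% CO2; ONE-Glo, 30 min RT; luminescence on CCD imager.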
ELG1 repair inh – ELG1-dependent DNA repair inhibition. 2.3% of 330,000 active. Potency, µM (series often up to 46.1 µM), for inactives: at the top dose activity change, negative = inhibition, usual class: inhibitors. AID 504467. HEK293T ELG1-luciferase reporter, luminescence, 16 h; DNA damage induced by 5-fluorouridine; also: % is scaled to controls: 0 for no effect and ±100 for the full control effect; nearly all actives have a fitted effect of over 55% in size
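Reporter activity after DNA damage by 5-fluorouridine is monitored. Compound-treated cells incubate 16 hr at 37 °C, then ONE-Glo is added for 30 min before luminescence reading.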
NPC1 promoter act – NPC1 promoter activation; Huh7 NPC1 promoter luciferase reporter, 24 h; Potency, µM (titrated, usually from 9.22 µM), for inactives: top-dose activation, usual class: activators; 2.4% of 320,000 active; also: % of control where 0% means no effect; nearly all actives have a fitted effect of over 60% in size
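Huh7 reporter cells (NPC1 promoter driving luciferase) are dosed with compound for 24 h at 37 °C, 5% CO2; luciferase detection reagent is then added and luminescence measured after 10 min at ambient temperature.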
Rab9 promoter act – activates the Rab9 promoter; Huh7 Rab9 promoter-luciferase reporter, luminescence, 24 h; Potency, µM (highest dose often 9.22 µM), for the others: at the highest dose activation, negative = inhibition, hits mostly activators; 2.8% of 320,000 active; also: % of control where 0% means no effect; nearly all actives have a fitted effect of over 60% in size
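Huh7 reporter line, Rab9 promoter upstream of luciferase. Compound exposure 24 h at 37 °C in reduced-serum medium with 10% FBS. Read-out: luminescence.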
SMN2 splice enh – increases expression of the SMN2 splice variant | 2.8% of 210,000 active | Potency, µM (highest dose often 46.1 µM), inactives show at the highest dose activity change, positive = activation, most hits filed as activators | AID 1458 | HEK293 SMN2-luciferase splicing reporter, luminescence, 30-36 h; also: % of control where 0% means no effect; nearly all actives have a fitted effect of over 55% in size
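qHTS luciferase splicing reporter: luminescence rises when SMN2 exon 7 is included in transfected HEK293 cells. Compound exposure lasted 30-36 h at 37C, with 4.5 mM final sodium butyrate as control, followed by a ONE-Glo read.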
FLuc modulator – inhibits or activates purified firefly luciferase, miR-21 counter-screen; purified FLuc, Km substrates, luminescence inhibition; AID 588342; P08659; 6.9% of 360,000 active; Potency, µM (series often up to 57.5 µM), inactives show at the top dose activity change, negative = inhibition, hits mostly inhibitors;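 also: plate controls were vehicle for no effect and reference inhibitor for full effect; nearly all actives have a fitted effect of over 55% in size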
Target sequence (P08659 whole entry, looked up): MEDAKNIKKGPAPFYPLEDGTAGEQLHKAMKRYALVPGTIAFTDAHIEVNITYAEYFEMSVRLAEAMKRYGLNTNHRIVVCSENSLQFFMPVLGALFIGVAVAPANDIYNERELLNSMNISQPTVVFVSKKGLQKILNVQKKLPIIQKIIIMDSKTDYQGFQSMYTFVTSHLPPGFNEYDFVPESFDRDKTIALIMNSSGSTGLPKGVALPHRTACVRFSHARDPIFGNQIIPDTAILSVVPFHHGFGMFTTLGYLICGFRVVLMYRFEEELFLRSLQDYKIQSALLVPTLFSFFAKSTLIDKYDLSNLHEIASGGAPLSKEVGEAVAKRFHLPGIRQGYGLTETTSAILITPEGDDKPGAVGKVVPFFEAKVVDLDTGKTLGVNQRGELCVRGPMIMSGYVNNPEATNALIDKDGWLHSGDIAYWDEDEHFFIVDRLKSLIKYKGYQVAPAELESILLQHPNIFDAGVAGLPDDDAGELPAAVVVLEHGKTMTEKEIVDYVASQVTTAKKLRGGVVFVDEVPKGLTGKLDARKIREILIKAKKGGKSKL
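Purified P. pyralis luciferase (10nM final) with 10uM D-luciferin and 10uM ATP (Km levels) in 50mM Tris acetate pH 7.5, 10mM Mg acetate, 0.01% Tween-20, 0.05% BSA; qHTS 6-point titration, ~60 µM downward; luminescence read.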
Active calls of the source: *; ? = inconclusive; . = no result shown; [ ] = dose if it differs, or a comment. Calls follow the shape of the dose curve; as a rule, active = well fitted curve in the direction sought with a large enough effect; inconclusive = small, poorly fitted or top-dose-only effect, or another doubt; inactive = no such curve, though single readings can be large; an effect the other way counts as inactive or inconclusive. Potency is read from the fitted curve at half-maximal effect.

SMILES	ELG1 genotoxic	ELG1 repair inh	NPC1 promoter act	Rab9 promoter act	SMN2 splice enh	FLuc modulator
CCN1CCN(Cc2ccc(NC(=O)c3cc(NC(=O)c4cc(-c5ccc(OC)cc5)n[nH]4)cc(OC)c3)cc2C(F)(F)F)CC1	8%	14%	-2%	-2%	.	13µM*
COc1ccccc1C(=O)NNC(=O)c1cccc(Cl)c1	16%	?	16%	21%	.	-16%
Fc1cccc(Cl)c1Cn1nnc(-c2ccc3c(c2)OCO3)n1	?	?	?	?	13µM*	12µM*
COc1ccc(-n2ncc(N(C)n3cccc3)c(Cl)c2=O)cc1	?	?	1.3µM*	0.56µM*	.	4.8µM*
CS(=O)(=O)Nc1ccc(-c2nc3ccccc3s2)cc1	.	.	.	.	.	1.1µM*
CSc1ccc(/C=N/NC(=O)c2ccc(O)cc2)cc1	?	?	?	2.5µM*	?	4.8µM*
COc1cccc(/C=N/c2oc(-c3ccccc3)cc2C#N)c1O	-5%	?	-2%	15%	-10%	?
Cc1ccc(OCC(=O)N/N=C/c2cccnc2)cc1C	1%	1%	-3%	-5%	.	-5%
COc1ccccc1NC(=O)NCCC1=CCCCC1	-4%	-15%	-2%	-1%	.	?
CCn1c(S(=O)(=O)O)nc2ccccc21	0%	17%	-1%	-2%	.	-3%
C#CCSc1nnc(-c2ccc(OC)cc2)o1	10µM*	?	2.8µM*	2.8µM*	?	7.6µM*
Cc1cccc(C(=O)Nc2sc3c(c2C(=O)O)CCCC3)c1	0%	?	23%	28%	15%	15µM*
Cc1ccc(NC(=O)COC(=O)c2ccc[n+]([O-])c2)c(Br)c1	5%	0%	.	.	.	.
COCc1nc2oc3ccc(F)cc3c(=O)c2cc1C(=O)OC	?	?	2.8µM*	?	.	?
CCCNC(=O)C1CCN(c2cc(C)nc3c(-c4ccc(OC)c(OC)c4)c(C)nn23)CC1	.	.	.	.	0%	0%
O=C(/C=C/Nc1ccc(Br)cc1F)c1ccccc1	?	?	1.3µM*	0.45µM*	-43%	0.11µM*
COc1ccccc1NC(=O)Nc1ccc(-n2ccc(C(F)(F)F)n2)cc1	-1%	?	?	2.8µM*	.	11µM*
COCCN(C(=O)Cc1cccs1)C(C(=O)NC1CCCC1)c1cc(OC)c(OC)c(OC)c1 (stereo unspecified)	?	?	?	?	.	4.8µM*
CCCCN(CC)CCCNC(=O)Cn1ncc2c3ccccc3n(Cc3ccccc3F)c2c1=O	.	.	.	.	9%	6%
N#Cc1c(NC(=O)/C=C/C(=O)O)sc2c1CCN(Cc1ccccc1)C2	0%	23%	-1%	0%	.	-6%
CC(=O)c1c(C)[nH]c(C(=O)OCC(=O)Nc2ccc(Cl)c(S(=O)(=O)N(C)C)c2)c1C	-9%	12µM*	-4%	-24%	.	-2%
O=C1C(NS(=O)(=O)c2cccs2)=C(N2CCOCC2)C(=O)c2ccccc21	-14%	-5%	-4%	-7%	.	-7%
CCOC(=O)c1sc2nc(CSc3ccccc3)nc(N3CCC(C(N)=O)CC3)c2c1C	-8%	18µM*	-9%	0%	-7%	-7%
CCNC(=O)COc1ccc(F)cc1C(=O)c1cnn(-c2ccccc2)c1	6%	14%	1%	2%	.	0%
S=C(NCc1ccccn1)Nc1ccc(Br)cc1Cl	?	?	29%	3.2µM*	11µM*	?
SMILES	ELG1 genotoxic	ELG1 repair inh	NPC1 promoter act	Rab9 promoter act	SMN2 splice enh	FLuc modulator
CN(C)C(=O)CSc1nnc2sc3ccccc3n12	6%	?	2%	6%	17%	-19%
COc1ccc(Nc2cc(C(=O)NCc3ccccc3OC)c3ccccc3n2)cc1	.	.	.	.	.	11µM*
O=[N+]([O-])c1ccc(Cl)c(/C=N/N2CCN(Cc3ccc(Cl)cc3)CC2)c1	0%	-2%	-1%	-1%	-18%	-1%
Cc1cc(C)cc(N(CC(=O)Nc2ccc(-c3nc4ccc(C)cc4s3)cc2)S(C)(=O)=O)c1	?	?	?	?	3%[1.84 µM]	5.4µM*
C1CCN(CC[C@@H]2CCCCN2)CC1	.	.	.	.	-6%[9.22 µM]	.
O=C(NCc1cccc(Cl)c1)c1cc(COc2ccc3ncccc3c2)on1	-10%	?	-17%	-33%	.	-15%
Cc1ccc(C)c(-c2cc(C(=O)Nc3cccnc3)c3ccccc3n2)c1	-15%	?	-1%	11%	.	1%
O=S(=O)(NCCc1csc2nc(-c3ccccc3)nn12)c1cc(F)ccc1F	.	.	.	.	.	-3%
CN1N=C2c3ccccc3CCCC2C1c1ccc(F)cc1 (stereo unspecified)	?	?	17%	26%	.	12µM*
Cc1cccc(NC(=S)Nc2cccc3ccccc23)c1	-3%	1%	13%	4%	.	-8%
COc1ccc2c(c1)CCc1c(C(=O)Nc3c(C)nn(Cc4ccccc4)c3C)noc1-2	-12%	13µM*	-3%	-12%	-13%	?
CC1Cc2ccccc2N1C(=O)/C=C/c1cccc(F)c1 (stereo unspecified)	?	?	2.2µM*	1.8µM*	11µM*	6µM*
Cc1ccc(N(CC(=O)N/N=C/c2cc(C)n(-c3ccccc3C)c2C)S(C)(=O)=O)cc1	-1%	17%	-5%	3%	1%	17µM*
Cc1ccccc1SCCNC(=O)c1ccccc1Br	18%	?	22%	?	27%	24µM*
CCCOc1ccc(C(=O)Nc2cccc(-c3nc4ccccc4[nH]3)c2)cc1	.	.	.	.	?	4.8µM*
CCOc1ccc(NC(=O)c2ccccn2)cc1	?	?	?	0.13µM*	0.79µM*	0.48µM*
O=C(Nc1nc2c(s1)CCc1ccccc1-2)c1ccco1	11%	?	?	?	16µM*	17µM*
Cn1nnc2cc(C(=O)Nc3ccc(Cl)cc3)ccc21	?	?	?	3.5µM*	18%	-14%
O=c1[nH]ncc(N/N=C/c2ccccc2)c1Cl	?	?	-1%	-8%	-2%	2%
